Targets with a hit are over-represented here; the source holds about 7,900 in all. About 0.6% of all pairs of compound and target were hits.
Experiments:
Experiment in all cases: log2 fold change, soluble protein after heating vs DMSO (PISA); higher = thermal stabilisation; K562 cells, 10 uM, 30 min; active = over 0.2 and 3.5 SD of the protein, either way, in both replicates (recomputed)
[1] = compound: CC1=C(C=C(C=C1)NC(=O)C2=CC(=CC=C2)C(C)(C)C#N)NC3=CC4=C(C=C3)N=CN(C4=O)C
How it was run: (§1)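 For each measurement, 10 μM compound was applied for 30 min to K562 cells at 2×10^6 cells/mL. Aliquots were heated for 3 min across 48°C-58°C, pooled, and extracted in PBS with 0.5% NP-40 at 4°C; the supernatant after 21,000xg for 90 min was soluble protein. This was quantified by TMTpro 16plex LC-MS/MS with channel sums equalised, and thermal stability was reported relative to control samples from duplicates, on a log2 fold-change scale.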

[2] = compound: CC1=C(C=C(C=C1)NC(=O)C2=CC(=CC=C2)N(C)C)NC(=O)C3=CC=C(C=C3)O
How it was run: as §1

[3] = compound: CC1=CC=C(C=C1)SC2=C3C=C(SC3=CN=C2)C(=O)N
How it was run: as §1

[4] = compound: CC1=NC(=CC=C1)C2=C(N=C(N2)C(C)(C)C)C3=CC4=NC=CN=C4C=C3
How it was run: as §1

Nexturastat A = compound: CCCCN(Cc1ccc(C(=O)NO)cc1)C(=O)Nc1ccccc1 [Nexturastat A]
How it was run: as §1

vemurafenib = compound: CCCS(=O)(=O)Nc1ccc(F)c(C(=O)c2c[nH]c3ncc(-c4ccc(Cl)cc4)cc23)c1F [vemurafenib]
How it was run: as §1

[5] = compound: CCCS(=O)(=O)Nc1ccc(F)c(C(=O)c2c[nH]c3ncc(Cl)cc23)c1F
How it was run: as §1

[6] = compound: CCCc1cc(C)[nH]c(=O)c1CNC(=O)c1cc(-c2ccnc(N3CCN(C)CC3)c2)cc2c1cnn2C(C)C
How it was run: as §1

givinostat = compound: CCN(CC)Cc1ccc2cc(COC(=O)Nc3ccc(C(=O)NO)cc3)ccc2c1 [givinostat]
How it was run: as §1

barasertib = compound: CCN(CCCOc1ccc2c(Nc3cc(CC(=O)Nc4cccc(F)c4)[nH]n3)ncnc2c1)CCOP(=O)(O)O [barasertib]
How it was run: as §1

Measured: log2 fold change

NOP56 (UniProt O00567)
Chain of UniProt O00567 (O00567 whole entry, looked up): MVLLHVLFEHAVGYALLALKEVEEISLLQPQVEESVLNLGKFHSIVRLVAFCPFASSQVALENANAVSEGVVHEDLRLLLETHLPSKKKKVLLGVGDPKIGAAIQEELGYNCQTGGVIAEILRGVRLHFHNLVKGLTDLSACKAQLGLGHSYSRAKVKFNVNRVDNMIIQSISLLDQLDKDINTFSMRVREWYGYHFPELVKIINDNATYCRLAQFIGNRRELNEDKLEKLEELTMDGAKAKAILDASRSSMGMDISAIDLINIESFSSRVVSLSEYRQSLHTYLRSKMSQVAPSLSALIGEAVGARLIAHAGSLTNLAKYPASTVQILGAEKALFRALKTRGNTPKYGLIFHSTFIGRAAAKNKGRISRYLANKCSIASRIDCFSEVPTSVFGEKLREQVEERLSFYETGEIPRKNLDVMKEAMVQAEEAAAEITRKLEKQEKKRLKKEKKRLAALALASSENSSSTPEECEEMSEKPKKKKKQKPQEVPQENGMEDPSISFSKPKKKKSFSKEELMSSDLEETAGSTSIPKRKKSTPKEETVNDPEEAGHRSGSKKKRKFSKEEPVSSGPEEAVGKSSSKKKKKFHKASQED
inactive: [1] -0.024 | [2] -0.001 | [3] -0.149 | [4] -0.136 | Nexturastat A 0.127 | vemurafenib -0.018 | [5] -0.065 | [6] 0.003 | givinostat 0.096 | barasertib -0.076

MND1 (UniProt Q9BWT6)
inactive: [1] 0.034 | [2] 0.021 | [3] 0 | [4] 0.025 | Nexturastat A -0.043 | vemurafenib -0.016 | [5] -0.024 | [6] -0.091 | givinostat 0.048 | barasertib -0.032

NME2P1 (UniProt O60361)
inactive: [1] 0.06 | [2] 0.017 | [3] 0.065 | [4] 0.004 | Nexturastat A -0.164 | vemurafenib 0.038 | [5] -0.043 | [6] -0.102 | givinostat 0.09 | barasertib 0.12

P4HA2 (UniProt O15460)
inactive: [1] -0.038 | [2] -0.014 | [3] 0.033 | [4] -0.102 | Nexturastat A 0.402 | vemurafenib -0.093 | [5] -0.038 | [6] 0.043 | givinostat 0.058 | barasertib 0.101

OTUD6B (UniProt Q8N6M0)
Chain of UniProt Q8N6M0 (Q8N6M0 whole entry, looked up): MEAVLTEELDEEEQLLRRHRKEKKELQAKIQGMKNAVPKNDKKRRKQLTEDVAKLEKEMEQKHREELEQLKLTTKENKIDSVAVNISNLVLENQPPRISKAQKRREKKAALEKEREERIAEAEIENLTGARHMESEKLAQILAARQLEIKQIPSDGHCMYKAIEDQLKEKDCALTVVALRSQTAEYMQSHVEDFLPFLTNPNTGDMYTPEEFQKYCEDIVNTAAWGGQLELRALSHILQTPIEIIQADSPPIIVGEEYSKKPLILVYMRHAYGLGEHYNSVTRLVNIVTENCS
inactive: [1] 0.045 | [2] -0.002 | [3] 0.124 | [4] 0.007 | Nexturastat A 0.044 | vemurafenib 0.035 | [5] 0.14 | [6] 0.084 | givinostat -0.02 | barasertib 0.096

MON2 isoform 5 (UniProt Q7Z3U7)
inactive: [1] -0.002 | [2] -0.009 | [3] -0.036 | [4] 0.018 | Nexturastat A 0 | vemurafenib 0.017 | [5] 0.085 | [6] 0.046 | givinostat 0.029 | barasertib 0.039

NAPG (UniProt Q99747)
Chain of UniProt Q99747 (Q99747 whole entry, looked up): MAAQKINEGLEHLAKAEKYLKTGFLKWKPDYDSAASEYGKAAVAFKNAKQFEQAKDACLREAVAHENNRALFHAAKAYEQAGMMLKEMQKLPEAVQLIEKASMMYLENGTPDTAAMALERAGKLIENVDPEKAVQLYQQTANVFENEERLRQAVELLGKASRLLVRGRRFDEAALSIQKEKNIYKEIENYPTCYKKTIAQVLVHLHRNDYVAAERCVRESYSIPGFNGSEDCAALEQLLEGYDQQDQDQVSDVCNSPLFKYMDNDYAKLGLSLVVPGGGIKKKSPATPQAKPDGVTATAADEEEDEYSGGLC
inactive: [1] 0.044 | [2] -0.115 | [3] 0.077 | [4] 0.006 | Nexturastat A 0.004 | vemurafenib 0.067 | [5] 0.155 | [6] 0.045 | givinostat 0.123 | barasertib 0.107

NR2C2AP isoform 2 (UniProt Q86WQ0)
inactive: [1] -0.053 | [2] -0.068 | [3] -0.007 | [4] 0.082 | Nexturastat A -0.101 | vemurafenib -0.026 | [5] 0.066 | [6] -0.085 | givinostat -0.035 | barasertib -0.002

MYL12B (UniProt O14950)
Chain of UniProt O14950 (O14950 whole entry, looked up): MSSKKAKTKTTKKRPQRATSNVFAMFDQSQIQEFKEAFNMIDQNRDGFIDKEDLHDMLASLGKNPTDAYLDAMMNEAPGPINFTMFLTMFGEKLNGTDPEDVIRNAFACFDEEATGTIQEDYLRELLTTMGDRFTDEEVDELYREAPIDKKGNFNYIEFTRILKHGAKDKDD
inactive: [1] 0.005 | [2] -0.015 | [3] 0.014 | [4] 0.007 | Nexturastat A -0.005 | vemurafenib 0.039 | [5] 0.054 | [6] 0.136 | givinostat -0.023 | barasertib 0.014

MRPS2 (UniProt Q9Y399)
inactive: [1] 0.075 | [2] -0.049 | [3] -0.018 | [4] 0.029 | Nexturastat A 0.049 | vemurafenib 0.126 | [5] 0.041 | [6] -0.084 | givinostat -0.044 | barasertib -0.031

NFATC3 (UniProt Q12968)
inactive: [1] 0.067 | [2] -0.506 | [3] 0 | [4] -0.055 | Nexturastat A 0.047 | vemurafenib -0.033 | [5] 0.094 | [6] 0.116 | givinostat 0.088 | barasertib 0.019

OXR1 (UniProt Q8N573)
inactive: [1] 0.005 | [2] -0.003 | [3] 0.005 | [4] 0.052 | Nexturastat A -0.025 | vemurafenib 0.023 | [5] -0.013 | [6] -0.062 | givinostat 0.012 | barasertib 0.027

NFE2 (UniProt Q16621)
inactive: [1] -0.09 | [2] 0.064 | [3] 0.017 | [4] 0.034 | Nexturastat A 0.044 | vemurafenib -0.087 | [5] 0.043 | [6] -0.009 | givinostat 0.087 | barasertib -0.003

NDUFAF6 (UniProt Q330K2)
Chain of UniProt Q330K2 (Q330K2 whole entry, looked up): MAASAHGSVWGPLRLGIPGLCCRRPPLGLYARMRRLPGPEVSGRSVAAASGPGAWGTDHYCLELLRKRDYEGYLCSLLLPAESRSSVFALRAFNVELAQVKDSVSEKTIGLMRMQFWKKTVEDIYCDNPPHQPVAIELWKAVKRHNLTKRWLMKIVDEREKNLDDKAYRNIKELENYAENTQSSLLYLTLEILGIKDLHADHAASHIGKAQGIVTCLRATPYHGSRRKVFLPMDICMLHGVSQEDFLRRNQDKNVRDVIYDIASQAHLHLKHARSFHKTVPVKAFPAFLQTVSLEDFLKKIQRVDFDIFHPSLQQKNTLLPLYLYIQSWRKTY
inactive: [1] 0.055 | [2] 0.068 | [3] 0.169 | [4] 0.024 | Nexturastat A -0.052 | vemurafenib -0.055 | [5] 0.035 | [6] -0.088 | givinostat -0.063 | barasertib -0.01

NEDD4 isoform 4 (UniProt P46934)
Chain of UniProt P46934 (P46934 whole entry, looked up): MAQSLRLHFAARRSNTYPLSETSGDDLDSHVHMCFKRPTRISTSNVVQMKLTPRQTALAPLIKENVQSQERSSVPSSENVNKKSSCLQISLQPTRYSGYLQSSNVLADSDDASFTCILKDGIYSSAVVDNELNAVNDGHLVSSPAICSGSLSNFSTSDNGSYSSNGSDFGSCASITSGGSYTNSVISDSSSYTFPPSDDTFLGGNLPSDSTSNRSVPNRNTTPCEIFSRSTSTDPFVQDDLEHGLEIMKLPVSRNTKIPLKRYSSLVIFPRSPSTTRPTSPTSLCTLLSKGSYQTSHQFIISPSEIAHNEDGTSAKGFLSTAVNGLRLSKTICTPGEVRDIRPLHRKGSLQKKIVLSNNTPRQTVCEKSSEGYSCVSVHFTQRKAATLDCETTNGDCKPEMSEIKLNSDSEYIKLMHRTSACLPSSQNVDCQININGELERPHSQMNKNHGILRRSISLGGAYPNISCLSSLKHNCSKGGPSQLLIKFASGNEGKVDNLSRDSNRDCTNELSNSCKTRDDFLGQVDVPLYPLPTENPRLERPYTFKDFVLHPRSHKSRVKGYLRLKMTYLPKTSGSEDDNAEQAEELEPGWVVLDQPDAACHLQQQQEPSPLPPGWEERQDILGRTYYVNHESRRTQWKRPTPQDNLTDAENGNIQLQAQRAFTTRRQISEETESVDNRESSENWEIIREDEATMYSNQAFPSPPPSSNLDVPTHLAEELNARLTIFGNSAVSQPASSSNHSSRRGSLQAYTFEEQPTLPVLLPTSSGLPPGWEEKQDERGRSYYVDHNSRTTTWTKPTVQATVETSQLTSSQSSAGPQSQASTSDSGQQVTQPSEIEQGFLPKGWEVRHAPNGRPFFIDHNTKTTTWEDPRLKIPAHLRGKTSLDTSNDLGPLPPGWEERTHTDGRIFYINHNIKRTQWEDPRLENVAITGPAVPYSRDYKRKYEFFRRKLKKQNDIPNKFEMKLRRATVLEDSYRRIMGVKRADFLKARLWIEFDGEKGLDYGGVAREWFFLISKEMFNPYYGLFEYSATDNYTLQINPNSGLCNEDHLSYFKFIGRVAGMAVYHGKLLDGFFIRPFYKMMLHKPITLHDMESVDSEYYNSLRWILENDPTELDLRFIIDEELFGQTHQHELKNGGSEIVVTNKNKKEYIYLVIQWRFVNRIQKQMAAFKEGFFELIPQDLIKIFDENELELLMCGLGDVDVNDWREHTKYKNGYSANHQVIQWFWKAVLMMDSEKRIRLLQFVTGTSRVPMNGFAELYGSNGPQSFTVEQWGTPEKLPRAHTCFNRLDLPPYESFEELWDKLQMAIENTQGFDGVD
inactive: [1] -0.069 | [2] -0.011 | [3] -0.025 | [4] 0.047 | Nexturastat A -0.04 | vemurafenib 0.029 | [5] 0.026 | [6] 0.026 | givinostat 0.018 | barasertib 0.009

MRPL46 (UniProt Q9H2W6)
inactive: [1] 0.061 | [2] -0.044 | [3] -0.009 | [4] -0.064 | Nexturastat A 0.076 | vemurafenib -0.061 | [5] -0.006 | [6] 0.009 | givinostat -0.003 | barasertib -0.008

MON1B (UniProt Q7L1V2)
inactive: [1] 0.064 | [2] -0.003 | [3] 0.071 | [4] 0.019 | Nexturastat A -0.058 | vemurafenib -0.005 | [5] 0.032 | [6] -0.036 | givinostat 0.024 | barasertib 0.005

NFATC2IP (UniProt Q8NCF5)
inactive: [1] -0.029 | [2] -0.026 | [3] 0.028 | [4] 0.013 | Nexturastat A 0.007 | vemurafenib -0.01 | [5] 0.014 | [6] 0.015 | givinostat 0.088 | barasertib 0.124

NUDCD2 (UniProt Q8WVJ2)
inactive: [1] -0.018 | [2] -0.109 | [3] 0.117 | [4] 0.019 | Nexturastat A 0.082 | vemurafenib -0.014 | [5] 0.008 | [6] -0.039 | givinostat 0.047 | barasertib 0.104

MRPS24 (UniProt Q96EL2)
inactive: [1] -0.01 | [2] -0.037 | [3] 0.047 | [4] -0.003 | Nexturastat A 0.095 | vemurafenib -0.065 | [5] 0.057 | [6] -0.016 | givinostat -0.035 | barasertib -0.024

PACS1 (UniProt Q6VY07)
Chain of UniProt Q6VY07 (Q6VY07 whole entry, looked up): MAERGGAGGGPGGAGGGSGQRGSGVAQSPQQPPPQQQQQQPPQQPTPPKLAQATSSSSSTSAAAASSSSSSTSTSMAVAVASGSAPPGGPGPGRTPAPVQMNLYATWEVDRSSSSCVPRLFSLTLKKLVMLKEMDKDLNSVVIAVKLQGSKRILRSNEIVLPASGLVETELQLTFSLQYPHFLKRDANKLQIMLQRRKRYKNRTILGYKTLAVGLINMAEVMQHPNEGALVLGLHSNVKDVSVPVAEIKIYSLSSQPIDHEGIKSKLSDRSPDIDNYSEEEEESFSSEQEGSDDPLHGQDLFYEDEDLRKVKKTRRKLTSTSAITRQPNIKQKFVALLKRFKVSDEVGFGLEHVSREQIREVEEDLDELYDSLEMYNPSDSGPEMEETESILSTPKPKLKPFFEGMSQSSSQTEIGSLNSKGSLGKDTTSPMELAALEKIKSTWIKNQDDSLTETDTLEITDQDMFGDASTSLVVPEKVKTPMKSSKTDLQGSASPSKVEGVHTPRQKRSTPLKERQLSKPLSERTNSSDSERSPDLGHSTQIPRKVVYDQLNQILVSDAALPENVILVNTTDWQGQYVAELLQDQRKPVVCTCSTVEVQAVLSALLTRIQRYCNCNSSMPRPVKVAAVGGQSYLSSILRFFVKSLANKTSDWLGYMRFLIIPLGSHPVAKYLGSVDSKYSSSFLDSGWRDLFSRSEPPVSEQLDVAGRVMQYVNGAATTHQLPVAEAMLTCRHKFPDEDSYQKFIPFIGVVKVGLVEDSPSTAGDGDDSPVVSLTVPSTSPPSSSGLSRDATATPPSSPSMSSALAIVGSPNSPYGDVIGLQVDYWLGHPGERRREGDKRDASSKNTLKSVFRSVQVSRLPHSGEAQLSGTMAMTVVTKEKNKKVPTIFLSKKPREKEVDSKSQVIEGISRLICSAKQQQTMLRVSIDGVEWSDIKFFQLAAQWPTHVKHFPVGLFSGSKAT
inactive: [1] -0.001 | [2] -0.031 | [3] -0.021 | [4] 0.087 | Nexturastat A 0.023 | vemurafenib 0.021 | [5] 0.023 | [6] 0.092 | givinostat 0.004 | barasertib 0.039

NUP205 (UniProt Q92621)
inactive: [1] 0.009 | [2] 0.018 | [3] 0.002 | [4] 0.075 | Nexturastat A 0.151 | vemurafenib 0.059 | [5] 0.084 | [6] -0.016 | givinostat 0.076 | barasertib 0.044

OGFR (UniProt Q9NZT2)
Chain of UniProt Q9NZT2 (Q9NZT2 whole entry, looked up): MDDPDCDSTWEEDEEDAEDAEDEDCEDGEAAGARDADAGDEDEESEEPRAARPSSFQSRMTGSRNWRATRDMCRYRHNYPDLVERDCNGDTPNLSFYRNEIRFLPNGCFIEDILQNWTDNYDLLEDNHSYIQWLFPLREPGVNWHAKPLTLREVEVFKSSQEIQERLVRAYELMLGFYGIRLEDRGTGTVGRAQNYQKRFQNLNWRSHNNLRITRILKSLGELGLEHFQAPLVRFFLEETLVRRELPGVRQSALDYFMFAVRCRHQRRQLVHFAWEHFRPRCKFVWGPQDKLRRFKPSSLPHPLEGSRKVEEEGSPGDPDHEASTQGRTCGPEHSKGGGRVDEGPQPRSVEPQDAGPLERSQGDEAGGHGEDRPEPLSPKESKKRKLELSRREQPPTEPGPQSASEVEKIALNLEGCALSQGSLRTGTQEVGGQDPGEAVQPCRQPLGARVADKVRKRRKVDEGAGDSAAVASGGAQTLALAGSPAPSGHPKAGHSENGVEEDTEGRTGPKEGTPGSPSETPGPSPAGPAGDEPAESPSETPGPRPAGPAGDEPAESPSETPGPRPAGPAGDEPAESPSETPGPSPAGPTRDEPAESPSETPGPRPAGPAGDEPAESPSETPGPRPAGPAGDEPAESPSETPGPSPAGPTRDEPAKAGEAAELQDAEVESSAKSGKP
inactive: [1] -0.023 | [2] 0.018 | [3] -0.022 | [4] 0.035 | Nexturastat A 0.057 | vemurafenib 0.075 | [5] 0.002 | [6] 0.01 | givinostat -0.02 | barasertib 0.125

NARS2 (UniProt Q96I59)
inactive: [1] -0.016 | [2] 0.002 | [3] -0.011 | [4] 0.019 | Nexturastat A -0.071 | vemurafenib -0.01 | [5] 0.038 | [6] -0.033 | givinostat -0.076 | barasertib 0.002

MORF4L2 (UniProt Q15014)
Chain of UniProt Q15014 (Q15014 whole entry, looked up): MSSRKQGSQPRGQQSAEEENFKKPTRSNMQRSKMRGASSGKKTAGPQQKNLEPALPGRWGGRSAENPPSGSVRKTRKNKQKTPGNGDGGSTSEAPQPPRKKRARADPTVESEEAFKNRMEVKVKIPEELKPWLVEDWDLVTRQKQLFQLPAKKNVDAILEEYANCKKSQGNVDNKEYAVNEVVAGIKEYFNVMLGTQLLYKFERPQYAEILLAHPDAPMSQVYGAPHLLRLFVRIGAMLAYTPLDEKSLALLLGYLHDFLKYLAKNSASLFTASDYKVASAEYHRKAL
inactive: [1] -0.004 | [2] -0.061 | [3] -0.015 | [4] -0.083 | Nexturastat A 0.129 | vemurafenib 0.009 | [5] 0.036 | [6] 0.038 | givinostat -0.007 | barasertib -0.03

NHLRC2 (UniProt Q8NBF2)
inactive: [1] -0.06 | [2] 0.225 | [3] -0.014 | [4] -0.014 | Nexturastat A -0.055 | vemurafenib -0.053 | [5] -0.048 | [6] -0.076 | givinostat -0.006 | barasertib -0.004

MRPS18B (UniProt Q9Y676)
inactive: [1] -0.036 | [2] -0.165 | [3] -0.08 | [4] 0.009 | Nexturastat A 0.031 | vemurafenib -0.074 | [5] 0 | [6] -0.081 | givinostat 0.075 | barasertib -0.017

MITD1 (UniProt Q8WV92)
inactive: [1] -0.124 | [2] 0.072 | [3] -0.043 | [4] -0.043 | Nexturastat A -0.026 | vemurafenib 0.069 | [5] 0 | [6] -0.093 | givinostat -0.047 | barasertib 0.042

MRPS12 (UniProt O15235)
inactive: [1] -0.034 | [2] -0.094 | [3] 0.054 | [4] -0.069 | Nexturastat A 0.201 | vemurafenib -0.146 | [5] 0.032 | [6] -0.002 | givinostat 0.077 | barasertib -0.054

Reference: the supplement of paper PMC10849652
